Screening data: PubChem, several laboratories
CYP2C9 activ = human CYP2C9 activators, primary screen, biochemical, luminescence; Cytochrome P450 2C9 (Homo sapiens), P11712; recombinant CYP2C9, luciferin-H conversion; active compounds read high; factor 1 = untreated enzyme, 0 = blocked; activation factor at 5 µM; actives 1.4% (n = 96,000);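 active means activation factor of 2 or more for CYP2C9 at a 5 µM dose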
PostGolgi ctrl = growth inhibition of yeast control strain, primary screen, counter-screen for post-Golgi transport modulator project; efflux-deficient yeast background strain, growth absorbance A615, 16 h; inhibition, % at 10 µM; actives 5% (n = 98,000); AID 738, 2007
CYP2C9 inh = blockers of cytochrome P450 2C9 activity – biochemical, luminescence, ADME assay, primary screen; P11712; CYP2C9 Supersomes, luciferin-H conversion; inhibition, % at 5 µM; actives 20% (n = 96,000); AID 777, 2007;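 active means blocking of liver enzyme CYP2C9 beyond about 50% at 5 µM, limit read from the data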
CYP2C19 inh = blockers of cytochrome P450 2C19 activity – biochemical, luminescence, ADME assay, primary screen. P33261. CYP2C19 Supersomes, luciferin-H EGE luminescence, 30 min. AID 778, 2007. actives 21% (n = 96,000). inhibition, % at 5 µM;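 active means CYP2C19 inhibition above a set limit at 5 µM in the primary screen, cut at about 50% in these data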
Target sequence (P33261 whole entry, looked up): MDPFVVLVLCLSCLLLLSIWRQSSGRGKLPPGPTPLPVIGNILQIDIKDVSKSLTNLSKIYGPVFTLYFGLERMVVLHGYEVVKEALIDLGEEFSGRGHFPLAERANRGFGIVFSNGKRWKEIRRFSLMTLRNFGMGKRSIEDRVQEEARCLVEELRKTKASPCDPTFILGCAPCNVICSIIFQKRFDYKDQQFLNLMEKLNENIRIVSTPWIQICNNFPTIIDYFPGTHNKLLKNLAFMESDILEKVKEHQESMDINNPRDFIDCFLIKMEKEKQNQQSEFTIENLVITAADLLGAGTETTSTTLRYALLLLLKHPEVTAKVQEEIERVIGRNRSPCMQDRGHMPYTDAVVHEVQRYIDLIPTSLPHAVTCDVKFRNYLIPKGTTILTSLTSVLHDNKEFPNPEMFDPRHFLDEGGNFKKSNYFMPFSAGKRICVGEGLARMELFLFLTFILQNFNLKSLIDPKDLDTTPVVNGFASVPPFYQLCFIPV
CYP2C19 activ = human CYP2C19 activators, primary screen, biochemical, luminescence | activation factor at 5 µM | AID 1025, 2008 | 96,000 tested, under 10 active | recombinant CYP2C19, luciferin-H EGE luminescence; active compounds read high; 0 = fully inhibited enzyme, 1 = untreated enzyme | Cytochrome P450 2C19 (Homo sapiens), P33261;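 active means activation factor of at least 2 at 5 µM in the primary screen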
PostGolgi yeast = phenotypic screen on post-Golgi transport, primary screen | inhibition, % at 10 µM | post-Golgi transport phenotypic cell assay | actives 0.9% (n = 98,000) | AID 739, 2007;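 further: yeast cells grown in 1536-well plates; yeast grown about 18 h at 30C before absorbance read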
Numbers stand for hits; – = inactive; · = no result given. Only some compounds are listed: those with a hit (about 32% of all), similar ones and a draw of the others. Unless noted, no stated cut-off is given here; in the data, active means inhibition above about 30%; inactive means the rest.

SMILES | CYP2C9 activ | PostGolgi ctrl | CYP2C9 inh | CYP2C19 inh | CYP2C19 activ | PostGolgi yeast
CC(C)CCNC(=O)CN(Cc1cccs1)C(=O)CCC(=O)Nc1nccs1 | – | – | – | – | – | –
O=C(CCNc1n[nH]c(=O)[nH]c1=O)N1CCOCC1 | – | – | – | – | – | –
CCCCn1c(SCC(=O)Nc2nc(C)cs2)nnc1-c1cccnc1 | – | 39 | – | – | – | –
COc1cc(CNCc2ccccn2)ccc1OCc1cccc(Cl)c1 | – | – | – | 83 | – | –
O=C(Nc1cnn(C23CC4CC(CC(C4)C2)C3)c1)c1cnn2c(C(F)(F)F)cc(-c3ccco3)nc12 | – | – | 78 | 65 | – | –
CC1(C)Cc2c(c(N3CCCC3)[nH]c(=S)c2C#N)CO1 | – | – | – | – | – | –
COc1ccc(C(=O)CSc2nnc(C3CC3)n2N)cc1 | – | – | – | – | – | –
CC(NC(=O)c1cccs1)c1ccc2c(c1)OCO2 (stereo unspecified) | – | – | 76 | 92 | – | –
Cc1cccc(OCc2nnc(SCC(=O)Nc3sc(C)c(C)c3C#N)n2C)c1 | – | – | – | – | – | –
Cc1cccc(OCCCOc2cccc3cccnc23)c1C | – | – | – | 56 | – | –
Cc1ccc(/C=C/C2=NN(Cc3ccc(Cl)c(Cl)c3)C(=O)CC2)cc1 | – | 44 | – | – | – | –
CC(=O)NCc1cccc(CNC(C)=O)n1 | – | – | – | – | – | –
CCOC(=O)Nc1sc(NS(=O)(=O)c2ccc(C)cc2)nc1C | – | – | 57.8 | – | – | –
COCCCNC(=O)Cn1cc(C(C)=O)c2ccccc21 | – | – | – | – | – | –
CC(=O)Nc1sc2c(c1C(c1cccs1)N1CCOCC1)CCCC2 (stereo unspecified) | – | 42 | – | – | – | –
CCCNC(=O)COc1ccc(S(=O)(=O)Nc2ccc(C)cc2)cc1 | – | – | 52.1 | 69.1 | – | –
CC(C)(C)n1nc2c(c1NC(=O)COc1ccc3ccccc3c1)CS(=O)(=O)C2 | – | – | – | – | – | –
CC1=C(C(=O)Nc2ccccc2)C(c2ccc(C)o2)n2c(s/c(=C/c3ccccc3)c2=O)=N1 (stereo unspecified) | – | – | 87 | 72 | – | –
COc1ccc(NC2CS(=O)(=O)CC2NCc2ccco2)cc1 (stereo unspecified) | – | – | – | 89 | – | –
CCCn1cc(C(CC(=O)O)C(=O)O)c2ccccc21 (stereo unspecified) | – | – | – | – | – | –
COCC(=O)Nc1cc(OC)ccc1OC | – | – | – | – | – | –
CCCN(CCC)C(=O)c1c(C)[nH]c(C(=O)OCC)c1C | – | – | – | – | – | –
C=CCn1c(SCC(=O)NC(=O)NCc2ccco2)nc2sc(CC)cc2c1=O | – | – | 71 | – | – | –
CCCCCC(C(=O)O)C(C)CC(=O)NC1CCCCC1 (stereo unspecified) | – | – | – | – | – | –
CCc1nnc(NC(=O)C(C)Sc2ccccc2)s1 (stereo unspecified) | – | – | 73.8 | 82.6 | – | –
SMILES | CYP2C9 activ | PostGolgi ctrl | CYP2C9 inh | CYP2C19 inh | CYP2C19 activ | PostGolgi yeast
COc1ccc(/C=N/NC(=O)Cc2csc(Nc3cccc(C(F)(F)F)c3)n2)cc1C | · | – | · | · | · | –
COc1ccc(C(=O)O/N=C(\C)c2ccccc2)cc1 | – | – | 88.4 | 51.8 | – | –
Cc1nc(-c2ccc3c(c2)OCO3)cs1 | – | – | – | – | – | –
CC(C)OCCCNC(=O)Cn1nc(-c2ccccc2)ccc1=O | – | – | – | – | – | –
Cc1n[nH]c(C)c1C(=O)CC1(O)C(=O)N(Cc2ccccc2)c2ccc(Br)cc21 (stereo unspecified) | – | 30.4 | 60.9 | 98.9 | – | –
Cc1ccc2sc(NC(=O)CSc3nc(C)cc(C)c3C#N)nc2c1 | – | – | 67.6 | 67.5 | – | –
CCn1c(=O)cc(SCC(=O)Nc2cccnc2)c2ccccc21 | 2.4 | – | – | – | – | –
O=C(NCc1nc(-c2ccccc2)no1)c1cccs1 | – | – | – | 56 | – | –
Cc1ccc(C)c(N2CCN(C(=O)CN(C)S(=O)(=O)c3ccc4c(c3)CCC(=O)N4)CC2)c1 | – | – | 82 | 51 | – | –
C=CCn1c(SCCOc2ccc(OC)cc2)nnc1C(C)NC(=O)Cc1ccc(OC)cc1 (stereo unspecified) | – | – | 67.8 | 76.7 | – | –
COc1ccc(CCC(C(O)C(F)(F)F)S(=O)c2ccccc2)cc1 (stereo unspecified) | – | – | 50 | 60 | – | –
Cc1ccc(C)c(SCc2noc(C(=O)NC(C)C)c2C(=O)O)c1 | – | – | 72 | – | – | –
CC(C)(C)NS(=O)(=O)c1ccc(NS(C)(=O)=O)cc1 | – | – | – | – | – | –
CCC(=O)Nc1ccc2c(c1)OCCO2 | – | – | – | – | – | –
C=CCOc1c2ccc(C(=O)NCc3ccc(C)cc3)cc2nn1C | – | – | – | – | – | –
Cc1cc(NC(=O)COC(=O)[C@H](C)NC(=O)c2ccccc2)no1 | – | – | – | – | – | –
CC(C)N(C)C1CCN(C(=O)Nc2ccc(Cl)c(Cl)c2)CC1 | – | – | – | – | – | –
COc1ccc(C(C)=O)cc1CN(C)C | – | – | – | – | – | –
COc1ccc(N2CCCCn3c2nc2c3c(=O)n(C)c(=O)n2C)cc1 | – | – | – | – | – | –
CC(CNCC1CCCO1)COc1ccccc1 (stereo unspecified) | – | – | – | – | – | –
CCCCS(=O)(=O)c1sc2nc(C)cc(C)c2c1N | 2.7 | – | – | 89.4 | – | –
Cc1c(C(=O)N2CCCc3ccccc32)oc2ccc(S(=O)(=O)N3CCOCC3)cc12 | – | – | 85 | 96 | – | –
CCSCCOC(=O)C1=C(C)NC(=O)NC1c1cccc(OC)c1OC (stereo unspecified) | – | – | – | 79.9 | – | –
Cc1ccc(-c2ccc(=O)n(CC(=O)Nc3cccc(C(=O)N4CCN(C)CC4)c3)n2)cc1 | – | – | – | – | – | –
Cn1c(Cc2cccs2)n[nH]c1=S | – | – | – | – | – | –
COc1ccc(S(=O)(=O)NCCc2c(C)nn(C)c2Oc2ccccc2)cc1 | – | – | – | 87 | – | –
O=C(CSc1nc2cc(Cl)ccc2s1)c1ccco1 | – | – | – | 88.9 | – | –
COc1ccc(CC(=O)Nc2cccc(/C(C)=N/NC(=O)c3cccc([N+](=O)[O-])c3)c2)cc1 | – | – | – | – | – | –
